# Assay results as given in PubChem BioAssay AID2147 (National Center for Advancing Translational Sciences (NCATS), 2009).
# Several values for one entry are separate records, joined by “and”; a condition that tells them apart may be missing. Identical values can stand only once. Among all 230,000 compounds or so, about 3,600 (1.6%) were called active. Inconclusive results (about 15%) are left out. Calls follow the shape of the dose curve; as a rule, active = well fitted inhibition curve with a large enough effect (not every such curve was filed as active); inconclusive = small, poorly fitted or top-dose-only effect, or another doubt; inactive = no such curve, though single readings can be large or run the other way. Only a selection was taken, and actives are over-represented in it overall.
# Target: Lysine-specific demethylase 4E (Homo sapiens) (UniProt B2RXH2)
# Experiment: qHTS Assay for Inhibitors of Human Jumonji Domain Containing 2E (JMJD2E)
# Details: JMJD2E catalytic domain, FDH-coupled NADH fluorescence (FDH is formaldehyde dehydrogenase); series mostly up to 57.1 µM; activity change, negative = inhibition: at the top concentration
# Also: nearly all actives have a fitted effect of over 50% in size.
# 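For activity change, negative = inhibition in this document: 0% = wells with enzyme and -100% = buffer wells without enzyme.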
# Potency is read from the fitted curve at half-maximal effect.
# Lysine-specific demethylase 4E (Homo sapiens), sequence (B2RXH2 1-337 limits assumed): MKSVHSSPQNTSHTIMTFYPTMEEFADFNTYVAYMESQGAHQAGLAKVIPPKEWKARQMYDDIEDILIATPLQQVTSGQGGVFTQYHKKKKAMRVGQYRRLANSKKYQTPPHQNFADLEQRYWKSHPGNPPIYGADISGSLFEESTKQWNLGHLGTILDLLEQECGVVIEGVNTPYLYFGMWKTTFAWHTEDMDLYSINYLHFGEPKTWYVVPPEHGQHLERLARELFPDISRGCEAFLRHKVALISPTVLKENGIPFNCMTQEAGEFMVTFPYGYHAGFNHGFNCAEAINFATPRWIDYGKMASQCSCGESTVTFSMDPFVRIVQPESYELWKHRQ
SMILES,"activity change, negative = inhibition",Potency
O=C1CSC(=S)N1/N=C/c1ccc(O)c([N+](=O)[O-])c1,-16.3% (inactive),
Cc1ccnc(Nc2nc3ccccc3s2)n1,1.18% (inactive),
Fc1ccc(N2CCN(Cc3cnc(Oc4ccc(Br)cc4)s3)CC2)cc1,-5.18% (inactive),
c1ccc(Nc2n[nH]nc2-c2ccccc2)cc1,-1.65% (inactive),
Cc1noc(C)c1COC(=O)COc1ccc(-c2ccccc2)cc1,7.05% (inactive),
C[C@@H]1O[C@@H](OC[C@H]2O[C@@H](Oc3c(-c4cccc(O)c4O)oc4cc(O)cc(O)c4c3=O)[C@H](O)[C@@H](O)[C@@H]2O)[C@H](O)[C@H](O)[C@H]1O,,7.08 µM (active)
COc1ccc2c(=O)cc(-c3ccccc3)oc2c1O,-1.03% (inactive),
Cc1cc(N2CCN(c3ccc(F)cc3)CC2)n2ncnc2n1,4.37% (inactive),
CSc1n[nH]c(=S)n1N,,31.6 µM (active)
O=C(CCS(=O)(=O)c1ccccc1Cl)Nc1ccc(S(=O)(=O)Nc2ncccn2)cc1,-0.745% (inactive),
Cc1cccc(C)c1NC(=S)N(Cc1cccnc1)Cc1ccccc1Cl,2.9% (inactive),
Cc1ccc(C)c(SCc2nc3sc(C(=O)O)c(C)c3c(=O)[nH]2)c1,-5.22% (inactive),
O=C(Nc1ccc(N2CCN(C(=O)c3ccccc3)CC2)c(Cl)c1)c1ncn[nH]1,-12.6% (inactive),
CN(c1ccccn1)c1ncnc2[nH]ncc12,-4.74% (inactive),
Cc1nccn1CC(=O)N/N=C/c1ccc(O)c(O)c1,,12.6 µM (active)
Cc1ccc2cc(/C=N/NC(=O)[C@@H]3CCCN3)c(Cl)nc2c1,-2.24% (inactive),
CC(C)CCNC(=O)C1CCC(CNc2c(N3CCC(C)CC3)c(=O)c2=O)CC1 (stereo not given),1.04% (inactive),
CSc1nnnn1-c1c(C)cc(C)cc1C,-5.36% (inactive),
COc1ccc(/C=C/C(=O)Nc2ccc(C)cc2)cc1S(=O)(=O)N1CCOCC1,1.97% (inactive),
O=C1/C(=C/c2cccs2)SC(=S)N1C1CCS(=O)(=O)C1 (stereo not given),1.93% (inactive),
Cc1nnc(N/N=C/c2ccccn2)[nH]c1=O,,7.94 µM (active)
Cc1nc2ccccc2n1CC(=O)N/N=C/c1cccnc1,-7.57% (inactive),
CCOC(=O)N1CCN(C(c2cccnc2)c2ccc3cccnc3c2O)CC1 (stereo not given),,14.1 µM (active)
O=C(CSc1nc2ccccc2o1)N/N=C/c1ccccc1C(=O)O,4.12% (inactive),
Cc1ccc(CN(Cc2cccnc2)C(=S)Nc2cc(Cl)ccc2C)cc1,-10% (inactive),
CCOC(=O)c1ccc(N=C2SC(C(=O)NC)CC(=O)N2CCc2ccccc2)cc1 (stereo not given),-2.87% (inactive),
CC(C)C[C@H](CO)Nc1nc(N(C)c2cccc(Cl)c2)c2ncn(C(C)C)c2n1,2.12% (inactive),
COCCNc1nc(-c2ccccc2)nc2c1oc1ccccc12,-8.99% (inactive),

SMILES,"activity change, negative = inhibition",Potency
CCc1ccc[n+](-c2nc([O-])sc2C=O)c1,1.47% (inactive),
O=[N+]([O-])c1ccc(C=Nc2ccc(Cl)cc2Cl)s1,,22.4 µM (active)
Nn1c(SCc2ccccc2)nnc1C1CCCCC1,-0.349% (inactive),
COc1ccc(N2CCN(Cc3ccc(Br)s3)CC2)cc1,,14.1 µM (active)
Cc1cc(=O)[nH]c(SCC(N)=O)c1C#N,0.748% (inactive),
CC1OC(OCC2OC(Oc3c(-c4ccc(O)c(O)c4)oc4cc(O)cc(O)c4c3=O)C(O)C(O)C2O)[C@@H](O)C(O)C1O (stereo not given in full),,7.08 µM (active)
O=C(c1cc(COc2c(F)cccc2F)on1)N1CCSCC1,4.11% (inactive),
CCOc1ccccc1/C=c1\sc2nc(-c3ccco3)nn2c1=O,4.2% (inactive),
CCn1cc(C(=O)NCC2CCCO2)c(=O)c2cc(S(=O)(=O)N3CCCCC3)ccc21 (stereo not given),-1.81% (inactive),
CC1CC(C)(C)n2c(O)c(N=NC(N)=S)c3cccc1c32 (stereo not given),8.14% (inactive),
CCOc1ccc(/C=N/NC(=O)CSc2ccccn2)cc1O,-4.84% (inactive),
Cc1ccc(/C=N/NC(=O)CSc2nc3ccccc3o2)cc1,1.12% (inactive),
O=C(Nc1ccc(F)cc1)c1cc2c(s1)CCCC2,0.588% (inactive),
CC(=O)N1CCC(N(C(=O)Nc2ccc(Cl)cc2)C(C)C)CC1,,inactive
CCCC(=O)N1c2ccc(-c3csc(N)n3)cc2CC1C (stereo not given),-25.3% (inactive),
N#C/C(=C\c1ccc(O)c(O)c1)C(=O)NCc1ccccc1,,15.8 µM (active) and 20 µM (active)
CSc1c(SCc2ccccc2)cnn(Cc2ccccc2)c1=O,,12.6 µM (active)
O=c1c(O)c(Br)ccc2c(Br)c(O)c(O)c(O)c12,,7.08 µM (active)
CCOC(=O)COc1cc(O)c2c(=O)cc(-c3ccccc3)oc2c1,-17.6% (inactive),
COc1ccc(CCC(=O)c2c(O)cc(OC3OC(CO)C(O)C(O)C3O[C@@H]3OC(C)C(O)C(O)C3O)cc2O)cc1O (stereo not given in full),-3.34% (inactive),
S=C(NCCc1ccccc1)N1CCCCC1,0.522% (inactive),
NC(=O)COc1ccc(NC(=O)c2ccccc2-c2ccccc2)cc1,-9.16% (inactive),
O=C(NNS(=O)(=O)c1ccccc1)c1cnn(-c2ccc(Cl)cc2)c1C(F)(F)F,8.91% (inactive),
CCOC(=O)N1CCN(C(=O)c2cn(C)c3ccc(S(=O)(=O)N4CCCC4)cc3c2=O)CC1,-0.344% (inactive),
CCC(=O)/C=C1\Sc2ccccc2N1CC,-12.4% (inactive),
O=c1ccnc(Nc2ccc(Cl)cc2)[nH]1,3.06% (inactive),
CCOc1ccc(NC(=O)CCC(=O)N/N=C/c2ccc([N+](=O)[O-])s2)cc1,-2.83% (inactive),
